Holding throughout (assay): NCI-60 one-dose screen, 48 h (100 = growth as untreated, 0 = no growth, -100 = all killed)
One test relates to HCT-15 colon. To be noted: 10 µM unless noted.
Another test has as its system HT29 colon. The settings on record: 10 µM unless noted.
The next test has as its system SNB-75 CNS. To be noted: 10 µM unless noted.
A further test relates to SNB-19 CNS. The settings on record: 10 µM unless noted.
A further test has as its system U251 CNS. The settings on record: 10 µM unless noted.
Another test concerns PC-3 prostate. To be noted: 10 µM unless noted.
In a further test the test system is SK-MEL-5 melanoma. To be noted: 10 µM unless noted.
For the next test, the system named is UACC-62 melanoma.
In the next test the test system is LOX IMVI melanoma. The settings on record: 10 µM unless noted.
A further test concerns SK-MEL-2 melanoma. The settings on record: 10 µM unless noted.
Another test deals with EKVX NSCLC. The settings on record: 10 µM unless noted.
The test system of the next test is SN12C renal. The settings on record: 10 µM unless noted.
Another test relates to UO-31 renal. To be noted: 10 µM unless noted.
Another test deals with ACHN renal. The settings on record: 10 µM unless noted.
For the next test, the system named is CAKI-1 renal. The settings on record: 10 µM unless noted.
A further test deals with A498 renal. To be noted: 10 µM unless noted.
The subject of another test is HL-60(TB) leukemia. The settings on record: 10 µM unless noted.
Another test relates to CCRF-CEM leukemia. The settings on record: 10 µM unless noted.
For a further test, the system named is MOLT-4 leukemia. To be noted: 10 µM unless noted.
For another test, the system named is SK-MEL-28 melanoma. The settings on record: 10 µM.

Each structure is given as a SMILES string. “And” between values parts separate entries of the source, which are not always exact repeats. Identical values can stand only once. Compounds without any hit were thinned out: in the full panel of roughly 83,000, 20% have a hit.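 Step 1: grow cells in 96-well plates. Step 2: add test compound at a single concentration. Step 3: incubate 48 h. Step 4: record percent growth.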 Unmarked numbers belong to inactive results. The source made the active and inactive calls. The calls were made as follows: active = growth percent below 10; inactive = the rest.

The source of these data is PubChem BioAssay (NCI).

On to `CCC1(O)CC(OC2CC(N(C)C)C(OC3CC4OC5CC(=O)C(C)OC5OC4C(C)O3)C(C)O2)c2c(cc3c(c2O)C(=O)c2c(O)ccc(O)c2C3=O)C1C(=O)OC` (stereo not drawn), for which the growth with HCT-15 colon was -46.1% (active); in the test on HT29 colon it was -36.4% (active); in the test with SNB-75 CNS, -98% (active); in the test with SNB-19 CNS, 0.801% (active); in the test on U251 CNS, -18.4% (active); in the test on PC-3 prostate it was -63.5% (active). In addition, the growth was -87.3% (active) with SK-MEL-5 melanoma; -72.5% (active) in the test on UACC-62 melanoma (10 µM); -22.7% (active) in the test on LOX IMVI melanoma; -54.8% (active) in the test on SK-MEL-2 melanoma; 1.67% (active) in the test with EKVX NSCLC; 13.4% with SN12C renal. Further, the growth in the test with UO-31 renal was -39.6% (active); in the test with ACHN renal, -17.6% (active); in the test on CAKI-1 renal, -15.4% (active); in the test on A498 renal, -71.4% (active); in the test with HL-60(TB) leukemia it was -41.6% (active); in the test on CCRF-CEM leukemia it was -31.2% (active). Further, the growth in the test with MOLT-4 leukemia is -9.49% (active).
Consider `COC1=C(C)C(=O)C2=C(C1=O)C(CO)N1C(C#N)C3CC4C(C1C2N1CCOC41)N3C` (stereo not drawn), for which the growth with HCT-15 colon was -29.8% (active); in the test with HT29 colon it was -47.7% (active); with SNB-19 CNS, 8.12% (active); with U251 CNS, -9.96% (active); in the test on PC-3 prostate it was -40.2% (active); in the test with SK-MEL-5 melanoma, -90.1% (active). Moreover, the growth in the test on UACC-62 melanoma (10 µM) is -81.2% (active); in the test with LOX IMVI melanoma it was -21.2% (active); in the test with SK-MEL-2 melanoma, -58.4% (active); with EKVX NSCLC, 0.181% (active); in the test with SN12C renal, 19.8%; in the test on ACHN renal it was -9.01% (active). For the same compound, the growth with CAKI-1 renal was -23.1% (active); with A498 renal, -67.7% (active); with HL-60(TB) leukemia, -33.9% (active); in the test with CCRF-CEM leukemia, -37.8% (active); in the test with MOLT-4 leukemia it was -2.61% (active).
As for `Cc1c(N)nc([C@H](CC(N)=O)NC[C@H](N)C(N)=O)nc1C(=O)N[C@H](C(=O)N[C@H](C)[C@@H](O)[C@H](C)C(=O)N[C@H](C(=O)NCCc1nc(-c2nc(C(=O)NCCC[S+](C)C)cs2)cs1)[C@@H](C)O)C(OC1OC(CO)C(O)C(O)C1OC1OC(CO)C(O)C(OC(N)=O)C1O)c1cnc[nH]1` (stereo partly drawn), the growth in the test on HCT-15 colon is 67.8% [2.5 µM]; in the test on HT29 colon it was 77.9% [2.5 µM]; with SNB-75 CNS, 40.6% [2.5 µM]; in the test on SNB-19 CNS, 74.2% [2.5 µM]; with U251 CNS, 58.4% [2.5 µM]; in the test with PC-3 prostate, 60.5% [2.5 µM]. For the same compound, the growth in the test on SK-MEL-5 melanoma was 34.1% [2.5 µM]; in the test with UACC-62 melanoma (2.5 µM) it was 43.8%; with UACC-62 melanoma (25 µM), -42.5% (active) and -100% (active); in the test with LOX IMVI melanoma, 14.3% [2.5 µM]; in the test on SK-MEL-2 melanoma, 125% [2.5 µM]; with EKVX NSCLC, 103% [2.5 µM]. Besides, the growth is 52.2% [2.5 µM] in the test on SN12C renal; 39.9% [2.5 µM] in the test on UO-31 renal; -6.04% [2.5 µM] (active) with ACHN renal; 26.4% [2.5 µM] with CAKI-1 renal; 84.1% [2.5 µM] with A498 renal; 81.8% [2.5 µM] in the test on HL-60(TB) leukemia. Also, the figures for the growth in the test on CCRF-CEM leukemia and in the test on MOLT-4 leukemia were 51.6% [2.5 µM] and 67.1% [2.5 µM], respectively.
Turning to `Cc1ccc(C(=O)OC(C(=O)O)C(OC(=O)c2ccc(C)cc2)C(=O)O)cc1` (stereo not drawn) (tested in a mixture with another compound), the growth in the test on HCT-15 colon is 16.3%; with HT29 colon, 23%; with SNB-75 CNS, 55%; with U251 CNS, 54.3%; in the test with PC-3 prostate, 29.4%; in the test with SK-MEL-5 melanoma, 14.7%. Moreover, the growth was 45% in the test on UACC-62 melanoma (10 µM); 56.2% in the test with LOX IMVI melanoma; 57.7% in the test with SK-MEL-28 melanoma; 77.1% in the test with SK-MEL-2 melanoma; 32.7% with EKVX NSCLC; 38.5% with SN12C renal. In addition, the growth in the test with ACHN renal is 66%; in the test on CAKI-1 renal it was 50.7%; in the test on A498 renal, 77.7%; in the test with HL-60(TB) leukemia it was 23.5%; with CCRF-CEM leukemia, 23%; in the test with MOLT-4 leukemia, 35.9%.
As for `CCC(=O)OC1CCn2c1nc1c2C(=O)C(C)=C(N2CC2)C1=O` (stereo not drawn), the growth was 2.82% (active) in the test on HCT-15 colon; 7.71% (active) with HT29 colon; -87% (active) with SNB-75 CNS; 1.12% (active) in the test on SNB-19 CNS; -24.2% (active) in the test with U251 CNS; 8.58% (active) in the test with PC-3 prostate. Moreover, the growth was -98% (active) in the test with SK-MEL-5 melanoma; -67.8% (active) with UACC-62 melanoma (10 µM); -75.7% (active) in the test on LOX IMVI melanoma; -42.1% (active) in the test with SK-MEL-28 melanoma; -43.9% (active) with SK-MEL-2 melanoma; 8.46% (active) in the test with EKVX NSCLC. The growth was -43.9% (active) with SN12C renal; -9.18% (active) in the test on UO-31 renal; -25.3% (active) with ACHN renal; -8.28% (active) in the test with CAKI-1 renal; -77.6% (active) in the test on A498 renal; 10.4% in the test on HL-60(TB) leukemia. The growth with CCRF-CEM leukemia is 70.4%; with MOLT-4 leukemia, 70.5%.
On to `C[C@]12CC[C@H](O)CC1=CC[C@@H]1[C@@H]2CC[C@]2(C)C(=O)CC[C@@H]12`, for which the growth with HCT-15 colon was 99.7%; in the test with HT29 colon, 81.5%; in the test on SNB-75 CNS, 71.6%; in the test with SNB-19 CNS, 95%; with U251 CNS, 101%; with PC-3 prostate it was 79.2%. Further, the growth in the test on SK-MEL-5 melanoma is 92.9%; in the test with UACC-62 melanoma (10 µM), 92.9%; in the test on LOX IMVI melanoma, 102%; in the test with SK-MEL-2 melanoma it was 95.3%; with EKVX NSCLC, 85.7%; in the test on SN12C renal it was 106%. Also, the growth was 80.6% in the test on UO-31 renal; 108% with ACHN renal; 87.3% in the test on CAKI-1 renal; 92% in the test on A498 renal; 85% in the test on HL-60(TB) leukemia; 76.3% in the test on CCRF-CEM leukemia. Further, in the test with MOLT-4 leukemia, the growth was 89%.
For `CC1CCC2(NC1)OC1CC3C4CCC5CC(OC6OC(CO)C(OC7OC(CO)C(O)C(OC8OCC(O)C(O)C8O)C7OC7OC(CO)C(O)C(O)C7O)C(O)C6O)CCC5(C)C4CCC3(C)C1C2C` (stereo not drawn), the growth in the test on UACC-62 melanoma (100 µM) is -77.3% (active) and -86.4% (active).
As to `C[C@H]1CCC/C=C/[C@@H]2C[C@H](O)C[C@H]2[C@H](O)/C=C/C(=O)O1`, the growth with HCT-15 colon is -28.2% (active); with HT29 colon, -53.5% (active); in the test on SNB-75 CNS, -19.7% (active); with SNB-19 CNS, 38.3%; in the test with U251 CNS, 20.6%; in the test on PC-3 prostate, -14.6% (active). Besides, the growth in the test with SK-MEL-5 melanoma is -96.7% (active); with UACC-62 melanoma (10 µM), 20.9%; in the test on LOX IMVI melanoma, -69.4% (active); in the test with SK-MEL-2 melanoma, -21.5% (active); with EKVX NSCLC it was 11.1%; in the test with SN12C renal, 19.8%. The growth in the test with UO-31 renal was -22.9% (active); with ACHN renal, 1.27% (active); in the test with CAKI-1 renal, -2.67% (active); with A498 renal, -37.1% (active); with HL-60(TB) leukemia it was -22.5% (active); in the test with CCRF-CEM leukemia, 7.53% (active). Moreover, the growth with MOLT-4 leukemia was -7.93% (active).
